From PubChem BioAssay (NCI)
This is part of a sample that, as a whole, favours compounds with a hit. Of some 79,000 tested, about 15% had one in any assay. Activity calls are given as the source filed them. No stated cut-off is given here; in the data, active means growth inhibition above about 70%; inactive means the rest.

Tests used:
[1] = NCI Yeast Anticancer Drug Screen. Data for the rad52 strain (AID 147);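 further: 0% = growth of vehicle-treated control cultures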; conditions: S. cerevisiae rad52 mutant growth inhibition, stronger effect = higher value
In short: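 Read-out: growth inhibition versus vehicle-treated controls. Cells were a DNA repair-deficient yeast strain treated with compounds.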

[2] = NCI Yeast Anticancer Drug Screen. Data for the wt1 strain (AID 149);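 further: 0% = growth of vehicle-treated wt1 cultures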; conditions: S. cerevisiae wt1 strain (SPY 50644) growth inhibition, stronger effect = higher value
In short: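 wt1 strain grown with compound or vehicle; inhibition taken from the growth difference.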

[3] = NCI Yeast Anticancer Drug Screen. Data for the rad50EPP+ strain (AID 151);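 further: 0% = growth of vehicle-treated control cultures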; conditions: S. cerevisiae rad50 mutant strain, stronger effect = higher value
In short: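 Growth inhibition read against vehicle controls in rad50EPP+ yeast, a strain altered in DNA damage repair, after compound exposure.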

[4] = NCI Yeast Anticancer Drug Screen. Data for the mgt1 strain (AID 153); conditions: S. cerevisiae mgt1 mutant growth inhibition, stronger effect = higher value
In short: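 mgt1 yeast grown with test compound; read-out is growth inhibition versus vehicle-treated cultures.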

[5] = NCI Yeast Anticancer Drug Screen. Data for the rad50 strain (AID 155);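 further: 0% = growth of vehicle-only cultures of the same strain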; conditions: S. cerevisiae rad50 strain growth inhibition, stronger effect = higher value
In short: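 DNA repair mutant yeast, compound exposure, growth read-out; inhibition is taken relative to vehicle.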

[6] = NCI Yeast Anticancer Drug Screen. Data for the mec2-1 strain (AID 157); conditions: S. cerevisiae mec2-1 strain, stronger effect = higher value
In short: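 Yeast mec2-1 mutant treated with compound. Readout: growth inhibition vs vehicle controls.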

[7] = NCI Yeast Anticancer Drug Screen. Data for the rad14 strain (AID 159);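 further: 0% = growth of vehicle-treated control cultures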; conditions: S. cerevisiae rad14 strain growth inhibition, stronger effect = higher value
In short: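 DNA repair-defective yeast, compound-exposed; % growth inhibition derived by comparison with vehicle-treated controls.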

[8] = NCI Yeast Anticancer Drug Screen. Data for the sgs1 mgt1 strain (AID 161);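 further: 0% = growth of cultures given vehicle only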; conditions: S. cerevisiae sgs1 mgt1 strain, stronger effect = higher value
In short: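 Inhibition of yeast growth, normalised to vehicle-treated controls, is reported for a strain bearing genetic alterations in DNA damage repair.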

[9] = NCI Yeast Anticancer Drug Screen. Data for the CLN2oe strain (AID 163);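 further: 0% = growth of vehicle-only control cultures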; conditions: S. cerevisiae CLN2oe strain, stronger effect = higher value
In short: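 Read-out: yeast growth inhibition, expressed relative to vehicle-only controls. The strain bears an engineered cell-cycle alteration.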

[10] = NCI Yeast Anticancer Drug Screen. Data for the cln2 rad14 strain (AID 165);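 further: 0% = growth equal to vehicle treated cultures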; conditions: S. cerevisiae cln2 rad14 strain, stronger effect = higher value
In short: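 cln2 rad14 yeast strain; compound exposure; growth inhibition read vs vehicle controls.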

[11] = NCI Yeast Anticancer Drug Screen. Data for the bub3 strain (AID 167); conditions: S. cerevisiae bub3 mutant strain, stronger effect = higher value
In short: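 In this screen, a yeast mutant lacking normal mitotic checkpoint function is challenged with compound. Relative growth versus vehicle gives the inhibition value.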

[12] = NCI Yeast Anticancer Drug Screen. Data for the wt2 strain (AID 169);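 further: 0% = growth of vehicle-treated yeast cultures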; conditions: S. cerevisiae wt2 strain growth inhibition, stronger effect = higher value
In short: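 Read-out: growth inhibition versus vehicle-treated control cultures after compound exposure of the yeast strain.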

[13] = NCI Yeast Anticancer Drug Screen. Data for the mlh1 strain (AID 171);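 further: 0% = growth of vehicle-treated control cultures of the same strain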; conditions: S. cerevisiae mlh1 strain growth inhibition, stronger effect = higher value
In short: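 Read-out: growth inhibition versus vehicle controls. Strain: engineered yeast with a defined DNA repair or cell cycle defect, compound-treated.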

[14] = NCI Yeast Anticancer Drug Screen. Data for the sgs1 strain (AID 173);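 further: 0% = growth of vehicle-only control cultures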; conditions: S. cerevisiae sgs1 mutant, stronger effect = higher value
In short: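 Read-out: yeast growth inhibition relative to vehicle controls, following compound exposure of a strain with a defined DNA repair/cell cycle alteration.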

[15] = NCI Yeast Anticancer Drug Screen. Data for the mlh1 rad18 strain (AID 175); conditions: S. cerevisiae mlh1 rad18 strain growth inhibition, stronger effect = higher value
In short: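 Yeast w/ defined DNA-repair lesions; compound exposure; growth vs vehicle controls → % inhibition.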

[16] = NCI Yeast Anticancer Drug Screen. Data for the rad18 strain (AID 177); conditions: S. cerevisiae rad18 mutant growth inhibition, stronger effect = higher value
In short: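 Readout: growth inhibition vs vehicle controls. Cells: genetically altered yeast strain, DNA repair defect.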

[17] = at 5.0 µM (retest, dose inferred, filed as 0.5)
[18] = at 50.0 µM (retest, dose inferred, filed as 5.0)

Measured: growth inhibition

C[N+](C)([O-])CCCNc1c2ccccc2nc2cccc([N+](=O)[O-])c12
inactive: [1]; at 1.2 µM 54% | [2]; at 1.2 µM -3% | [2]; at 3.7 µM 7% | [2]; at 11.0 µM 24% | [3]; at 1.2 µM 28% | [3]; at 3.7 µM 44% | [4]; at 1.2 µM -5% | [4]; at 3.7 µM -10% | [4]; at 11.0 µM 7% | [5]; at 1.2 µM 31% | [5]; at 3.7 µM 68% | [5]; [17] 63% | [6]; at 1.2 µM 3% | [6]; at 3.7 µM 54% | [6]; [17] 54% | [7]; at 1.2 µM 41% | [8]; [17] 41% | [9]; at 1.2 µM -2% | [9]; at 3.7 µM -1% | [9]; at 11.0 µM 33% | [11]; at 1.2 µM -25% | [11]; at 3.7 µM -14% | [11]; [17] 6% | [11]; at 11.0 µM 15% | [11]; at 50.0 µM 52.6% | [12]; at 1.2 µM -1% | [12]; at 3.7 µM 20% | [12]; at 11.0 µM 26% | [13]; at 1.2 µM 14% | [13]; at 3.7 µM 22% | [13]; at 11.0 µM 44%
active: [1]; at 3.7 µM 86% | [1]; at 11.0 µM 94% | [1]; at 33.0 µM 96% | [1]; at 100.0 µM 96% | [2]; at 33.0 µM 80% | [2]; at 100.0 µM 94% | [3]; at 11.0 µM 79% | [3]; at 33.0 µM 94% | [3]; at 100.0 µM 95% | [4]; at 33.0 µM 70% | [4]; at 100.0 µM 93% | [5]; at 11.0 µM 91% | [5]; at 33.0 µM 94% | [5]; [18] 89% | [5]; at 50.0 µM 86.8% | [5]; at 100.0 µM 95% | [6]; at 11.0 µM 93% | [6]; at 33.0 µM 97% | [6]; [18] 95% | [6]; at 50.0 µM 88% | [6]; at 100.0 µM 96% | [7]; at 3.7 µM 90% | [7]; at 11.0 µM 94% | [7]; at 33.0 µM 96% | [7]; at 100.0 µM 96% | [8]; [18] 89% | [8]; at 50.0 µM 83.2% | [9]; at 33.0 µM 82% | [9]; at 100.0 µM 93% | [10]; [17] 85% | [10]; [18] 96% | [10]; at 50.0 µM 87.2% | [11]; at 33.0 µM 79% | [11]; [18] 74% | [11]; at 100.0 µM 95% | [12]; at 33.0 µM 84% | [12]; at 100.0 µM 94% | [13]; at 33.0 µM 89% | [13]; at 100.0 µM 95% | [14]; at 1.2 µM 80% | [14]; at 3.7 µM 89% | [14]; at 11.0 µM 94% | [14]; at 33.0 µM 94% | [14]; at 100.0 µM 97% | [15]; [17] 81% | [15]; [18] 95% | [15]; at 50.0 µM 78.5% | [16]; at 1.2 µM 95% | [16]; at 3.7 µM 96% | [16]; at 11.0 µM 96% | [16]; at 33.0 µM 97% | [16]; at 100.0 µM 97%

O=[N+]([O-])c1ccc2[nH]c3c(-c4ccccc4)nccc3c2c1
active: [1]; at 11.0 µM 96% | [1]; at 33.0 µM 97% | [1]; at 100.0 µM 97% | [2]; at 11.0 µM 87% | [2]; at 33.0 µM 94% | [2]; at 100.0 µM 92% | [3]; at 33.0 µM 79% | [3]; at 100.0 µM 79% | [4]; at 11.0 µM 94% | [4]; at 33.0 µM 97% | [4]; at 100.0 µM 97% | [5]; at 11.0 µM 92% | [5]; at 33.0 µM 96% | [5]; [18] 96% | [5]; at 50.0 µM 98.8% | [5]; at 100.0 µM 96% | [6]; at 11.0 µM 96% | [6]; at 33.0 µM 98% | [6]; [18] 97% | [6]; at 50.0 µM 91.2% | [6]; at 100.0 µM 98% | [7]; at 11.0 µM 85% | [7]; at 33.0 µM 96% | [7]; at 100.0 µM 95% | [8]; [18] 98% | [8]; at 50.0 µM 93% | [9]; at 11.0 µM 96% | [9]; at 33.0 µM 96% | [9]; at 100.0 µM 96% | [10]; [18] 96% | [10]; at 50.0 µM 98.3% | [11]; at 3.7 µM 90% | [11]; at 11.0 µM 96% | [11]; at 33.0 µM 97% | [11]; [18] 97% | [11]; at 50.0 µM 98.8% | [11]; at 100.0 µM 96% | [12]; at 11.0 µM 96% | [12]; at 33.0 µM 98% | [12]; at 100.0 µM 98% | [13]; at 11.0 µM 96% | [13]; at 33.0 µM 97% | [13]; at 100.0 µM 97% | [14]; at 11.0 µM 93% | [14]; at 33.0 µM 97% | [14]; at 100.0 µM 96% | [15]; [18] 96% | [15]; at 50.0 µM 97.8% | [16]; at 11.0 µM 95% | [16]; at 33.0 µM 96% | [16]; at 100.0 µM 97%
inactive: [1]; at 1.2 µM -1% | [1]; at 3.7 µM 8% | [2]; at 1.2 µM -4% | [2]; at 3.7 µM -8% | [3]; at 1.2 µM 20% | [3]; at 3.7 µM 43% | [3]; at 11.0 µM 68% | [4]; at 1.2 µM -2% | [4]; at 3.7 µM -4% | [5]; at 1.2 µM -3% | [5]; at 3.7 µM 2% | [5]; [17] 10% | [6]; at 1.2 µM -4% | [6]; at 3.7 µM -6% | [6]; [17] -5% | [7]; at 1.2 µM -1% | [7]; at 3.7 µM -1% | [8]; [17] 10% | [9]; at 1.2 µM -8% | [9]; at 3.7 µM 38% | [10]; [17] -10% | [11]; at 1.2 µM 10% | [11]; [17] 52% | [12]; at 1.2 µM 0% | [12]; at 3.7 µM 43% | [13]; at 1.2 µM -2% | [13]; at 3.7 µM 15% | [14]; at 1.2 µM -12% | [14]; at 3.7 µM 0% | [15]; [17] 3% | [16]; at 1.2 µM -1% | [16]; at 3.7 µM -4%

CCCCCCCCCCCNC=O
inactive: [1]; at 1.2 µM -33% | [1]; at 3.7 µM -30% | [1]; at 11.0 µM -39% | [1]; at 33.0 µM 34% | [2]; at 1.2 µM -18% | [2]; at 3.7 µM -10% | [2]; at 11.0 µM -9% | [2]; at 33.0 µM 1% | [3]; at 1.2 µM -14% | [3]; at 3.7 µM -11% | [3]; at 11.0 µM 0% | [3]; at 33.0 µM 15% | [4]; at 1.2 µM -30% | [4]; at 3.7 µM -19% | [4]; at 11.0 µM -18% | [5]; at 1.2 µM -16% | [5]; at 3.7 µM -19% | [5]; [17] 1% | [5]; at 11.0 µM -41% | [5]; at 33.0 µM 29% | [6]; at 1.2 µM -22% | [6]; at 3.7 µM -21%
active: [1]; at 100.0 µM 98% | [2]; at 100.0 µM 98% | [3]; at 100.0 µM 97% | [4]; at 33.0 µM 72% | [4]; at 100.0 µM 98% | [5]; [18] 96% | [5]; at 50.0 µM 89.9% | [5]; at 100.0 µM 98%
